Compound activity from PubChem.
GPR151 activ: activators of human GPR151, primary screen, cell-based, PathHunter beta-arrestin, luminescence; activation, % at 11.2 µM; AID 1508602, 2020; G-protein coupled receptor 151 (Homo sapiens), Q8TDV0; PathHunter beta-arrestin GPR151 cells; actives 1% (n = 650,000); in the data active means activation above about 4.9%;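 further: 0% = median of compound wells and 100% = cells with positive control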
FBW7 act: FBW7 E3 ligase activators, primary screen, biochemical, AlphaScreen, human; F-box/WD repeat-containing protein 7 (Homo sapiens), Q969H0; normalized activity (activation), % at 26.1 µM; AID 1259310, 2017; AlphaScreen FBW7–phospho-cyclin E peptide binding, activator screen; actives 0.13% (n = 650,000); in the data active means normalized activity above about 1.9%;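 further: purified mutant Fbw7 with reduced substrate affinity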
MITF inh: MITF inhibitors, primary screen, biochemical, AlphaScreen, human. AlphaScreen MITF homodimerization, bead proximity signal. Microphthalmia-associated transcription factor (Homo sapiens), O75030. inhibition, % at 2.6 µM. actives 0.91% (n = 650,000). AID 1259374, 2018; in the data active means inhibition above about 50%;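 further: 0% = vehicle wells with protein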
Target sequence (O75030 whole entry, looked up): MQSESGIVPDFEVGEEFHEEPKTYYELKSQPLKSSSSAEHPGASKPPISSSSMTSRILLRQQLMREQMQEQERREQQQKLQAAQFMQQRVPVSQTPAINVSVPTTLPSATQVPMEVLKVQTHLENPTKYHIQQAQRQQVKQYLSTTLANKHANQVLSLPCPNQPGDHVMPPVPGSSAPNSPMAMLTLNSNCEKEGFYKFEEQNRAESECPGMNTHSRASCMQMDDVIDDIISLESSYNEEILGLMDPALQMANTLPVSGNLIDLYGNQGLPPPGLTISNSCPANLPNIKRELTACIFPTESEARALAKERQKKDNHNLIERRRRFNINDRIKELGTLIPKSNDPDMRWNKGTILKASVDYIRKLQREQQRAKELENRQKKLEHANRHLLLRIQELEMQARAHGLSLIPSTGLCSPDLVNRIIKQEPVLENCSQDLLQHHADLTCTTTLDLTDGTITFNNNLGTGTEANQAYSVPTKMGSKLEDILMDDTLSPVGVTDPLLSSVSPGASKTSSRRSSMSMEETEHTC
TEAD-YAP inh: TEAD-YAP interaction inhibition, primary screen, TEAD-YAP interaction inhibitor project, luminescence, HEK-TIYL cells; TEAD-Gal4/YAP UAS-luciferase luminescence; inhibition, % at 9.12 µM; actives 1.4% (n = 640,000); AID 1259422, 2018; in the data active means inhibition above about 32%;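 further: 0% = median of test compound wells and 100% = reference inhibitor wells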
GPR151 confirm: GPR151 activators, triplicate retest, confirmation, cell-based, PathHunter beta-arrestin, luminescence; shares compounds with GPR151 activ; GPR151 PathHunter beta-arrestin cells, 90 min; % of EA-reagent control over plate median; activation, % at 11.2 µM; 6,700 tested, under 10 active; AID 1508609, 2020;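 active means mean percent activation across replicates above the confirmation screen cutoff of 4.91%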
GPR119 ag: GPR119 activators in beta-arrestin cells, counter-screen for GPR151 activator project, cell-based, PathHunter beta-arrestin, luminescence, triplicate | 90 min; 0 = compound-well median, 100 = enzyme-acceptor control | shares compounds with GPR151 activ | actives 0.3% (n = 6,700) | activation, % at 11.2 µM | AID 1508611, 2020;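 active means mean percent activation in the counterscreen above 29.09%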;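 further: counterscreen on off-target GPR119 to flag nonselective hits from the GPR151 activator screen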
Active calls of the source: *; nt = not tested or not shown. Shown are actives, neighbours in structure and some others; about 3.5% of the full set was active somewhere.

SMILES | GPR151 activ | FBW7 act | MITF inh | TEAD-YAP inh | GPR151 confirm | GPR119 ag
COC(=O)CN/N=C/c1ccc([N+](=O)[O-])cc1[N+](=O)[O-] | 7.6* | -0.2 | 7.5 | 2.0 | 0.7 | 11.7
O=C(CCN1C(=O)c2ccccc2C1=O)Nc1cc([N+](=O)[O-])ccc1O | 5.8* | 0.1 | -14.0 | 3.0 | 0.4 | 10.4
O=[N+]([O-])c1ccc(N2N=C(c3ccccc3)CC2c2ccccc2)cc1 (configuration not stated) | -1.1 | 0.1 | -0.7 | -2.6 | nt | nt
O=C1CCCN1CCn1cnc2c(NCCc3ccc(O)cc3)nc(Nc3ccc(N4CCOCC4)cc3)nc21 | 0.1 | 0.0 | -6.0 | 16.4 | nt | nt
CCCCC[C@H](O)/C=C/[C@H]1C(=O)C[C@H](O)[C@@H]1CCCCCCC(=O)O | 9.7* | nt | 17.9 | nt | 0.3 | 10.0
CCCOc1ccc(/C=N\Nc2nccs2)cc1OC | 0.4 | 0.5 | 14.8 | -6.4 | nt | nt
CC1=NC2(CCN(C(=O)NC(C)C)CC2)N=C1c1ccccc1 | 9.1* | 0.4 | 10.9 | -4.7 | -0.2 | -5.8
Cc1nnc(NC(=S)NC(=O)c2ccc([N+](=O)[O-])cc2)s1 | 2.3 | -0.1 | -5.1 | 0.5 | nt | nt
Cc1ccc(NC(=O)c2nnn(Cc3ccc(Br)cc3)c2N)cc1 | -0.7 | -0.3 | -1.7 | -2.6 | nt | nt
CCC(=O)N1CCC[C@@H]2CN(C(=O)/C=C/c3cccs3)CC[C@H]21 | 5.6* | 0.1 | -1.8 | -17.3 | 0.4 | -2.4
CN(C)CCOC1=Cc2ccccc2Sc2ccc(Cl)cc21 | 5.7* | 0.7 | 12.4 | nt | 0.2 | -6.4
Cc1nc(C)n(-c2ccc(Nc3nccc(-c4cc(F)cc(-c5cnn(C)c5)c4)n3)cc2)n1 | -0.9 | 0.2 | 9.4 | -1.1 | nt | nt
CC(Oc1ccccc1)C(=O)Nc1ccccc1Br (configuration not stated) | -0.3 | 0.0 | -13.3 | -6.1 | nt | nt
Cc1ccc2nc(/C(C#N)=C\c3ccccc3OCC#N)[nH]c2c1 | 5.1* | 0.0 | 10.0 | -27.8 | 1.9 | 6.9
CC(=O)NC(=O)c1cc2cc(Cl)ccc2oc1=Nc1cccc(F)c1 | -1.1 | -0.1 | 0.9 | -72.9 | nt | nt
CCOc1ccc(S(=O)(=O)Nc2cc(F)ccc2F)c2cccnc12 | 0.0 | 0.0 | -16.8 | -8.2 | nt | nt
CCOc1cccc2c1OC(c1ccc(OC)c(OC)c1)N1N=C(c3ccc(C)o3)CC21 (configuration not stated) | -0.5 | -0.1 | -10.0 | -10.4 | nt | nt
Cc1csc(NC(=O)CSc2nc(C3CC3)nc3sc(C)c(C)c23)n1 | 6.3* | 0.0 | 9.0 | -17.5 | 0.8 | 7.4
COCc1nnn(-c2nonc2N)c1C(=O)NNC(=O)c1ccccc1Br | 10.0* | 0.2 | 6.1 | 9.4 | 1.0 | 8.4
CCCS(=O)(=O)N1CCN(Cc2cccc(F)c2)CC1 | 1.8 | -0.1 | 45.2 | -9.1 | nt | nt
CCC(C)NC(=O)c1cc(S(=O)(=O)N2CC(C)CC(C)C2)ccc1Sc1cccc(Cl)c1 (configuration not stated) | 1.0 | 0.1 | -4.0 | 1.2 | nt | nt
COC(=O)c1ccc(/C=N/Nc2nc(C)cc(=O)[nH]2)cc1 | -1.8 | 0.1 | 17.4 | 8.7 | nt | nt
OCCN1CCN(CC(O)COc2ccccc2-c2ccccc2)CC1 (configuration not stated) | -0.1 | 0.2 | -0.8 | 4.0 | nt | nt
O=c1nc2s/c(=C\c3ccc(-c4ccc(F)cc4F)o3)c(=O)n2c2sc3c(c12)CCCC3 | 5.0* | 0.0 | 8.8 | -2.7 | 0.2 | -1.9
Cc1ccc(-n2nnc(-c3nc(-c4cccnc4)no3)c2N)cc1C | 0.8 | -0.1 | 7.6 | 1.4 | nt | nt
CN(C)c1cccc(Nc2nc(Nc3ccccc3)c3ncn(-c4ccsc4)c3n2)c1 | 5.6* | 0.2 | 9.1 | -66.8 | -0.5 | -8.4
O=C(COc1ccc(Cl)cc1)NNC(=O)CSCCO | -0.9 | 0.8 | 20.2 | -1.2 | nt | nt
